Holding throughout (experiment): DAPPL (digital affinity profiling via proximity ligation, sequencing); 10 mM Tris-HCl pH 7.5, 50 mM NaCl, 1 mM DTT, 4% glycerol, room temperature, 30 min; GST-TFs on glutathione beads, 16-mer random dsDNA library, 0.1% formaldehyde crosslink after washing; high values mean tight binding
Conditions in all cases: protein: recombinant; tags: N-terminal GST; dsDNA, one strand shown

One assay has as its target T1, FLI1 (Homo sapiens, UniProt Q01543 1-452).
T1 sequence: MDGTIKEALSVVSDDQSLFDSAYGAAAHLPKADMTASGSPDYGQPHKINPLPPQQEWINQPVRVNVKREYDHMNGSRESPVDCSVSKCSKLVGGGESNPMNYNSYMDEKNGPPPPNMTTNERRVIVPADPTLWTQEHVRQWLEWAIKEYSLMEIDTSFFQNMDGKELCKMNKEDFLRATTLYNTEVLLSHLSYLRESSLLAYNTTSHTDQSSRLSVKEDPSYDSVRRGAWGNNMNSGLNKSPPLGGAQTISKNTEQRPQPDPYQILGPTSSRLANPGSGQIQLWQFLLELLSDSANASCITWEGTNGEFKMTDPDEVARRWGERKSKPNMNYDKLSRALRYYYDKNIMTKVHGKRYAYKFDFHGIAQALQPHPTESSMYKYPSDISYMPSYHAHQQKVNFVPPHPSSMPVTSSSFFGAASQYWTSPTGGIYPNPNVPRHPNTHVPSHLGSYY
The method, boiled down: (§1)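 Sequencing on an Illumina NextSeq500 followed washing, crosslinking with 0.1% formaldehyde, proximity ligation (BsaI/T4 ligase, 1 h, 37 °C) and PCR amplification of pools that had been incubated for 30 min at room temperature with 200 nmole of a random double-stranded 16-mer DNA library in Tris/NaCl/DTT/glycerol buffer. Each pool held DNA-barcoded human transcription factors, expressed in yeast as GST fusions and captured on glutathione beads, plus a tag-only sample. Binding signal is a hexamer's read frequency for a factor divided by its frequency in the tag-only sample.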

Another assay deals with T2, ELK1 (Homo sapiens, UniProt P19419 1-428).
T2 sequence: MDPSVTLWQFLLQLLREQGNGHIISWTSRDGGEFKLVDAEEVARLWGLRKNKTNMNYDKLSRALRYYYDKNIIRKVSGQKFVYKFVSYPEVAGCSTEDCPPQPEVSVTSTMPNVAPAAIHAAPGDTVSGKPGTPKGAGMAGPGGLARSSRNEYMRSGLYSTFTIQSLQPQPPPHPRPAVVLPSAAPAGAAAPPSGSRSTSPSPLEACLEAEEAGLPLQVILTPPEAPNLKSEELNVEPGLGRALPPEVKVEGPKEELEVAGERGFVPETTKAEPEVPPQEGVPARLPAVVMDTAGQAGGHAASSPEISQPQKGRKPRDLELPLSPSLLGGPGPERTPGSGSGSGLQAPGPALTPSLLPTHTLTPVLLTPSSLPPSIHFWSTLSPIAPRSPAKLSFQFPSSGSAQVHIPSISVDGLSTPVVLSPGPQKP
The method, boiled down: as §1

The target in another assay is T3, GABPA (Homo sapiens, UniProt Q06546 1-454).
T3 sequence: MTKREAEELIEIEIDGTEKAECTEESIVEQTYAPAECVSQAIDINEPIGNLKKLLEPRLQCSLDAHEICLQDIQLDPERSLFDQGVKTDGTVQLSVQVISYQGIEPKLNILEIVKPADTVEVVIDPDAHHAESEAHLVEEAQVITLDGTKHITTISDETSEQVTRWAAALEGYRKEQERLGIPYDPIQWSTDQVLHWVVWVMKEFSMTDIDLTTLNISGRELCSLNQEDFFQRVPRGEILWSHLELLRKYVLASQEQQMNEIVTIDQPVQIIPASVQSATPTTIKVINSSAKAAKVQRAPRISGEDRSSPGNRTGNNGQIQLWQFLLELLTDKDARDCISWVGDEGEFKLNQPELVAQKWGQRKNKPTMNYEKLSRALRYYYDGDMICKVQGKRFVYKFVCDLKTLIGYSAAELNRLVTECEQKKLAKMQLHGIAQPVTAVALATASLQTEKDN
Put shortly:
as §1

A further assay has as its target T4, ERG (Homo sapiens, UniProt P11308 1-479).
T4 sequence: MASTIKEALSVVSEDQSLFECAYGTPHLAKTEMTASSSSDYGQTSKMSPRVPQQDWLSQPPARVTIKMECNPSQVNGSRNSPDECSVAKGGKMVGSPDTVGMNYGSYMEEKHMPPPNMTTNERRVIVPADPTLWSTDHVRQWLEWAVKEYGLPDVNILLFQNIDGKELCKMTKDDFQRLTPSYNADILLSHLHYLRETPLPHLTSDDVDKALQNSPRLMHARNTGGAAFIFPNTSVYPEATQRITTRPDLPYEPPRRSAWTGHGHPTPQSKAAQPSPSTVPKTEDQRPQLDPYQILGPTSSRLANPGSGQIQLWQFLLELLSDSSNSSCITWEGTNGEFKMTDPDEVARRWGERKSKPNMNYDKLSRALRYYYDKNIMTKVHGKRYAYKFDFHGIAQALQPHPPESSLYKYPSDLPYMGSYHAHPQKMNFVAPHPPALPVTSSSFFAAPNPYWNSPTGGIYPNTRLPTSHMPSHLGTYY
The method, boiled down:
as §1

A further assay has as its target ELF1 (Homo sapiens, UniProt P32519 1-619). Put shortly:
as §1

In a further assay the target is T5, EHF (Homo sapiens, UniProt Q9NZC4 1-300).
T5 sequence: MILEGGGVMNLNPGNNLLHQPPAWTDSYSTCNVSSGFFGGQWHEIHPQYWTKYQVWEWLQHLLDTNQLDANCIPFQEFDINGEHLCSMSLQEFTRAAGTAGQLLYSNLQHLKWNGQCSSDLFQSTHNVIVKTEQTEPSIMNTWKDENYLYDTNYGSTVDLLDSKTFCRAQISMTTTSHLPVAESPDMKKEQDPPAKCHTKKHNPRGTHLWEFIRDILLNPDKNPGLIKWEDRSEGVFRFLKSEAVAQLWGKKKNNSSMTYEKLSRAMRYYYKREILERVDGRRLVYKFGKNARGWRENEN
The method, boiled down:
as §1

Another assay has as its target SPI1 (Homo sapiens, UniProt P17947 1-270). Put shortly:
as §1

The next assay has as its target SPIB (Homo sapiens, UniProt Q01892 1-262). Put shortly:
as §1

A further assay has as its target T6, ELK3 (Homo sapiens, UniProt P41970 1-407).
T6 sequence: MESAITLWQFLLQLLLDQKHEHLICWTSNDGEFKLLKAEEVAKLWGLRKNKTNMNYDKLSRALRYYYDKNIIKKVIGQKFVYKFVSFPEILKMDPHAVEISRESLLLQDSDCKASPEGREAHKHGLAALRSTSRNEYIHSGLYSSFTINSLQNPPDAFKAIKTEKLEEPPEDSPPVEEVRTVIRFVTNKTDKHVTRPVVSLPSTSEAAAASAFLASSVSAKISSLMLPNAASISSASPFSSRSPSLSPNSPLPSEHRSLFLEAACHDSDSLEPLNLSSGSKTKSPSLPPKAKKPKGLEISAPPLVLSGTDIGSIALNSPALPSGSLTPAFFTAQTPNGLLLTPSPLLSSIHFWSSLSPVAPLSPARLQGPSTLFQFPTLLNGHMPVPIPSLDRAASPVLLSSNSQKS
Put shortly:
as §1

For another assay, the target named is T7, FEV (Homo sapiens, UniProt Q99581 1-238).
T7 sequence: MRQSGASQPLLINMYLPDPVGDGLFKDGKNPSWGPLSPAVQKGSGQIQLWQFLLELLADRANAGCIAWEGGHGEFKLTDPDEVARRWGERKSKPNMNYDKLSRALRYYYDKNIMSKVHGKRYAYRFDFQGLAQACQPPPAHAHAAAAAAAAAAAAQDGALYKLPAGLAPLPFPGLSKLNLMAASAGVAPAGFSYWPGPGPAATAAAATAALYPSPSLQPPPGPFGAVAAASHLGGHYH
Put shortly: as §1

In the next assay the target is ETV5 (Homo sapiens, UniProt P41161 1-510). The method, boiled down: as §1
Another assay deals with T8, SPIC (Homo sapiens, UniProt Q8N5J4 1-248).
T8 sequence: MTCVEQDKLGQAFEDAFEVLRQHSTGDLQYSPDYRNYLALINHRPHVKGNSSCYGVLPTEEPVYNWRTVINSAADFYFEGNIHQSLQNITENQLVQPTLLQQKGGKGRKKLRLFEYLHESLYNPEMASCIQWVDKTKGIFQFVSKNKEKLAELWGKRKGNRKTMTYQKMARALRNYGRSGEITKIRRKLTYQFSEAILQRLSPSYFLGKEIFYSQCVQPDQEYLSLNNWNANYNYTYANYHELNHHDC
Put shortly:
as §1

A further assay has as its target ELF4 (Homo sapiens, UniProt Q99607 1-663). Put shortly:
as §1

A further assay deals with T9, ELK4 (Homo sapiens, UniProt P28324-2 1-405).
T9 sequence: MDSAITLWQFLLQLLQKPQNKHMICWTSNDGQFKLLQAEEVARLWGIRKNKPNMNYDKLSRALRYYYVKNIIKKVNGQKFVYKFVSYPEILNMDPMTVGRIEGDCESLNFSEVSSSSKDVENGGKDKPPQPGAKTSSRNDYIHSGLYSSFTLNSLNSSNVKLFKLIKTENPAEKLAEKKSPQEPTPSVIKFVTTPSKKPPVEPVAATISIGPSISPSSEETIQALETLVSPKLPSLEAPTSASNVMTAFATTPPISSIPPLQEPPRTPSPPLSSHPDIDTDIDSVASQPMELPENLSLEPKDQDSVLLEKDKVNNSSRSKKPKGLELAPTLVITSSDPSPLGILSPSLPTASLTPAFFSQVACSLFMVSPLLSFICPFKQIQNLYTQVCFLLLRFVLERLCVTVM
The method, boiled down:
as §1

The target in another assay is T10, ETV2 (Homo sapiens, UniProt O00321 1-342).
T10 sequence: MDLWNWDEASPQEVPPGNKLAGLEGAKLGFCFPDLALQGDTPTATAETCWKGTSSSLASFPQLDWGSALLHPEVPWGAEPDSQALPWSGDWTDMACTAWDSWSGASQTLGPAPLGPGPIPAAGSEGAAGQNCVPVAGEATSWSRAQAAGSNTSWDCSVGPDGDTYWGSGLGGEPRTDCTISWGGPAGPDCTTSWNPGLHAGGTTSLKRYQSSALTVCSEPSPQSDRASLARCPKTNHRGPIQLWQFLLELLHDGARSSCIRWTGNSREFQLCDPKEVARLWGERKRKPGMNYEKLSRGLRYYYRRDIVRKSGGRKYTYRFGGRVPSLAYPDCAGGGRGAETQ
The method, boiled down: as §1

The next assay addresses T11, ELF3 (Homo sapiens, UniProt P78545 1-371).
T11 sequence: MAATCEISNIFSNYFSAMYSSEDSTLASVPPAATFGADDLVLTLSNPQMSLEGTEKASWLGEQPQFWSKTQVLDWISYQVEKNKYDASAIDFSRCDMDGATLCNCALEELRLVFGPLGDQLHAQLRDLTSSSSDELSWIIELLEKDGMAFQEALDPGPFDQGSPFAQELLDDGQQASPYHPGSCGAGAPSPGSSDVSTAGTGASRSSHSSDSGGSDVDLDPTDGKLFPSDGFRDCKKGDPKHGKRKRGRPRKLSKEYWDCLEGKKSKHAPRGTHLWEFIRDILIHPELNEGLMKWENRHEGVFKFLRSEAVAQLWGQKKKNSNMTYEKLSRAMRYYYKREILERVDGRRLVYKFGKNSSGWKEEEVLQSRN
The method, boiled down: as §1

Chain of ELF4 (Q99607 whole entry): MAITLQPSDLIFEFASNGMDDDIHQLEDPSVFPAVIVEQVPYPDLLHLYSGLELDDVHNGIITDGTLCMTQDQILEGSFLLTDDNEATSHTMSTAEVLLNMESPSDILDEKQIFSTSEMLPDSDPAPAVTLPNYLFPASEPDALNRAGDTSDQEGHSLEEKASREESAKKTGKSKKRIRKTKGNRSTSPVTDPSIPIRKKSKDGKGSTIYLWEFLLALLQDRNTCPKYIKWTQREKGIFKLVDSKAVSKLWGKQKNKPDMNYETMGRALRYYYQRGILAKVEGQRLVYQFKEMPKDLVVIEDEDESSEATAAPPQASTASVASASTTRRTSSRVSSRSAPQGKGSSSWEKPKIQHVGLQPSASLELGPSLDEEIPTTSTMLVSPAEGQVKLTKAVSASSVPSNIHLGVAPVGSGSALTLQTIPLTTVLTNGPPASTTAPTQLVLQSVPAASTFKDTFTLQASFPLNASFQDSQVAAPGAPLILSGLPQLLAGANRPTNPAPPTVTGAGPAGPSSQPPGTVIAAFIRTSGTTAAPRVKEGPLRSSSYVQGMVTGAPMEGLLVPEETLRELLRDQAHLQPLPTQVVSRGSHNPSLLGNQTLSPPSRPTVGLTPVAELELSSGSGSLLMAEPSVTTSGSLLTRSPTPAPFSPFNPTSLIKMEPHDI
Chain of ELF1 (P32519 whole entry): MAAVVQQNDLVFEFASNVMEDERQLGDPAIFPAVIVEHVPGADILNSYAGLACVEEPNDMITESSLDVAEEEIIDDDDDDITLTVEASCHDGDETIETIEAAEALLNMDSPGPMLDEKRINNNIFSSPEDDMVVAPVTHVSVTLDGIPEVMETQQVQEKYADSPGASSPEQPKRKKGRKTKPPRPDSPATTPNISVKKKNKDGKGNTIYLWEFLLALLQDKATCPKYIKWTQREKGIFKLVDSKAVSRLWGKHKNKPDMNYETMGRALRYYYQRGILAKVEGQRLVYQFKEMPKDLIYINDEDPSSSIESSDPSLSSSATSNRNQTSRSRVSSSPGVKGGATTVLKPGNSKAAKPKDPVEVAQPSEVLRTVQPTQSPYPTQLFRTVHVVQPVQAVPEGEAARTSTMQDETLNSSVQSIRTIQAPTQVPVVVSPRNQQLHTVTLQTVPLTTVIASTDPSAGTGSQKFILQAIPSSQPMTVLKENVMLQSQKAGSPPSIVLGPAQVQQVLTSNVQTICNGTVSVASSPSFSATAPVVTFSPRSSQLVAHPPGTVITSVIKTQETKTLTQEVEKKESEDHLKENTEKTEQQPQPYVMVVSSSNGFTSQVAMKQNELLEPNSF
Chain of ETV5 (P41161 whole entry): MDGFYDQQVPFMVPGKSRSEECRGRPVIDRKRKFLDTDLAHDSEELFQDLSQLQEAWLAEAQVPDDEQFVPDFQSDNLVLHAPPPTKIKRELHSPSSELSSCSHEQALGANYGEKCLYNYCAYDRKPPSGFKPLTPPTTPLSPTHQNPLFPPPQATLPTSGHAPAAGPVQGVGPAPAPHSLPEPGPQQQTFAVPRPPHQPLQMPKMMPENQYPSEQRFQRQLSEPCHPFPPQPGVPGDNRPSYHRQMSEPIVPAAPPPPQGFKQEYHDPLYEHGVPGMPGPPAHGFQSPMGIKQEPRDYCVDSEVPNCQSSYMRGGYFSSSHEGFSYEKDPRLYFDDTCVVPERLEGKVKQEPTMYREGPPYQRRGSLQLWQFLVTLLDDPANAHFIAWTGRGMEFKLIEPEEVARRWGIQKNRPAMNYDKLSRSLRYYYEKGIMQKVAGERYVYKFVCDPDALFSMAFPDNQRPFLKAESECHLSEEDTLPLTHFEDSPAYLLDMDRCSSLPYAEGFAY
Chain of SPIB (Q01892 whole entry): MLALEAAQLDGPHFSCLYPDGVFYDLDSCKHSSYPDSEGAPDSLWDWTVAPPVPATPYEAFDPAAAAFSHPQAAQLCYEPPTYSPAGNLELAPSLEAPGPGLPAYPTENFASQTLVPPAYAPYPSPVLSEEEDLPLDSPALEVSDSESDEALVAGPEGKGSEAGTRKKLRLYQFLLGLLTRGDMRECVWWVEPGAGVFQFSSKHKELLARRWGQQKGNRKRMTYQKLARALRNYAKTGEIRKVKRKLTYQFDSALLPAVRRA

Consider GCGCTC, for which the binding signal in the assay with FLI1 was 1.26 fold enrichment (6-mer frequency, TF over GST control); in the assay with ELK1 it was 1.2 fold enrichment (6-mer frequency, TF over GST control); in the assay with GABPA, 1.16 fold enrichment (6-mer frequency, TF over GST control); with ERG, 1.15 fold enrichment (6-mer frequency, TF over GST control); with ELF1, 1.12 fold enrichment (6-mer frequency, TF over GST control); in the assay with EHF, 1.09 fold enrichment (6-mer frequency, TF over GST control). Also, the binding signal with SPI1 is 1.13 fold enrichment (6-mer frequency, TF over GST control); with SPIB, 1.18 fold enrichment (6-mer frequency, TF over GST control); in the assay with ELK3, 1.15 fold enrichment (6-mer frequency, TF over GST control); with FEV, 1.06 fold enrichment (6-mer frequency, TF over GST control); with ETV5, 1.13 fold enrichment (6-mer frequency, TF over GST control); with SPIC, 1.04 fold enrichment (6-mer frequency, TF over GST control). The binding signal with ELF4 was 1.24 fold enrichment (6-mer frequency, TF over GST control); with ELK4, 1.19 fold enrichment (6-mer frequency, TF over GST control); with ETV2, 1.22 fold enrichment (6-mer frequency, TF over GST control); in the assay with ELF3, 1.19 fold enrichment (6-mer frequency, TF over GST control).

The values above are taken from article PMC7862700, “An all-to-all approach to the identification of sequence-specific readers for epigenetic DNA modifications on cytosine”.
